High-throughput results: PubChem, National Center for Advancing Translational Sciences (NCATS)
FMDV inh: antivirals against foot and mouth disease virus; FMDV antiviral cell-based qHTS; Potency, µM (doses to about 57.9 µM), for the others: at the highest dose activity change, negative = inhibition, most hits filed as inhibitors; AID 1159524; 410,000 tested, 1.2% active; calls by dose curve; tested in HEK293T cells; also: read-out not given here; potency is read from the fitted curve at half-maximal effect; nearly all actives have a fitted effect of over 45% in size
Lassa entry inh: inhibitors of Lassa virus binding or cell entry | Potency, µM (series often up to 37.9 µM), without a hit: at the highest dose activity change, negative = inhibition, usual class: inhibitors | Lassa virus pseudotype entry inhibition, cell reporter | 300,000 tested, 1.2% active | AID 540256; calls by dose curve; tested in HEK293 cells; also: potency is read from the fitted curve at half-maximal effect; nearly all actives have a fitted effect of over 50% in size
Marburg entry inh: Marburg virus entry inhibition | Marburg virus pseudotyped entry inhibition, cell reporter | Potency, µM (titrated, usually from 37.8 µM), for the others: at the highest dose activity change, negative = inhibition, most hits filed as inhibitors | 300,000 tested, 1.8% active; calls by dose curve; tested in HEK293 cells; also: potency is read from the fitted curve at half-maximal effect
Giardia FBPA inh: blocks Giardia fructose-bisphosphate aldolase activity | Potency, µM (titrated, usually from 59.6 µM), without a hit: at the highest dose activity, negative = inhibition, most hits filed as inhibitors | purified Giardia FBPA | A8B2U2 | 290,000 tested, 0.71% active | AID 2451; also: potency is read from the fitted curve at half-maximal effect; nearly all actives have a fitted effect of over 55% in size
Target sequence (A8B2U2 whole entry, looked up): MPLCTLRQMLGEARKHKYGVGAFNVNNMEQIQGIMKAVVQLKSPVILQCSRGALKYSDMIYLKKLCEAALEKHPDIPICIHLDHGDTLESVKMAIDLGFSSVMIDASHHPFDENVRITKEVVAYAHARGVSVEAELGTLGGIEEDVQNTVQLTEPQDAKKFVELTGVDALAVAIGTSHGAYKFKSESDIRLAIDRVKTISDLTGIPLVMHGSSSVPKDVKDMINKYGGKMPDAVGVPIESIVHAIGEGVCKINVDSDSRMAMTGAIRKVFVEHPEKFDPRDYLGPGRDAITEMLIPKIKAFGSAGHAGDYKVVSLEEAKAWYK
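Giardia FBPA (40 nM reagent) was preincubated 10 min at RT with compound (up to 57.5 uM final), then substrate plus GAPDH/TPI/NAD/arsenate coupling system with diaphorase/resazurin was added; resorufin fluorescence (525/598 nm) was read after 20 min.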
HCMV antiviral: human cytomegalovirus inhibition; activity change, negative = inhibition, % at 57.5 µM; AID 1259415; HFF cells, HCMV-luciferase reporter, 72 h; active compounds read low; 410,000 tested, 4.5% active; in the data active = activity change below about -60%; inconclusive = no clear call, values can overlap the other calls; inactive = above about -39%
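Steps: HFFs plated, 16 h 37C; compounds added; HCMV-luciferase added to MOI 1 PFU/cell; 72 h 37C; OneGlo reagent, 5 min room temperature; luminescence read, normalized to controls.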
HCV inhibitor: HCV inhibition. Potency, µM (top dose mostly 41.8 µM), for inactives: at the top dose activity change, negative = inhibition, hits mostly inhibitors. 340,000 tested, 3.4% active. Huh7.5.1 HCVcc-Cre infection, luciferase reporter, 44 h; also: potency is read from the fitted curve at half-maximal effect
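HCVcc-Cre virus at an moi near 0.5 was added right after compound to cells cultured 4 h from seeding (1,000 cells/well). Luciferase activity was determined 44 h later, 15 min after substrate addition at RT.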
Active calls of the source: *; ? = inconclusive; nt = not tested or not shown; [ ] = another dose, or the depositor's remark. The list is not random: actives were taken first. Their share in the collection is about 8.3%. Unless noted, calls follow the shape of the dose curve; as a rule, active = well fitted curve in the direction sought with a large enough effect; inconclusive = small, poorly fitted or top-dose-only effect, or another doubt; inactive = no such curve, though single readings can be large; an effect the other way counts as inactive or inconclusive. % is scaled to controls: 0 for no effect and ±100 for the full control effect.

SMILES	FMDV inh	Lassa entry inh	Marburg entry inh	Giardia FBPA inh	HCMV antiviral	HCV inhibitor
Cc1[nH][nH]c(=O)c1C(c1ccc(-c2ccc(C(=O)O)cc2)o1)c1c(C)[nH][nH]c1=O	8.2%	15.2%	-20.5%[46.1 µM]	5.61µM*	-61.8*	9.4%
CC12CC(NC(=O)N1c1cccc(C(=O)NCc3ccc4c(c3)OCO4)c1)c1cc(Cl)ccc1O2 (centres undefined)	?	?	?	-2.2%	-4.2	25.1µM*
CC(C)N1C(=O)CC[C@@H](S(=O)(=O)c2ccccc2)[C@@H]1c1ccccc1	nt	nt	nt	nt	-3.8	nt
CC(C)N1CCc2c(sc(NC(=O)c3nc4ccccc4s3)c2C(N)=O)C1	-12.4%	?	1.8%[46.1 µM]	-11.0%	-35.8	?
Cc1cc(S(=O)(=O)NCc2ccccc2)ccc1OCC(=O)Nc1cccc([N+](=O)[O-])c1	-20.4%	?	11.6µM*	-5.8%	-8.2	?
C=CCn1c(O)c(C2=c3ccccc3=NC2=O)c2ccccc21	28.2µM*	?	?	4.5%	10.4	5.4%
COc1cc(SC)ccc1C(=O)Nc1ccc2c(c1)CCC2	10.7%	-17.6%[46.1 µM]	?	-2.0%	61.2	10µM*
COc1ccccc1N(CC(=O)Nc1cc(C)on1)S(=O)(=O)c1cccc(C(F)(F)F)c1	-3.1%	nt	nt	nt	-64.0*	-5.2%
C[C@@H]1[C@@H](c2ccccc2)c2cc3ccccc3nc2-c2nc3ccccc3cc2[C@H]1C(=O)N1CCCC1	nt	?	25.3%[14.2 µM]	nt	nt	nt
COCC1CCCCN1C(=O)c1cc(COc2ccc3ncccc3c2)on1 (centres undefined)	?	nt	nt	nt	-83.6*	-2.1%
c1nc(N2CCOCC2)c2cc(-c3ccoc3)ccc2n1	1.0%	nt	nt	-12.6%	nt	nt
COC(=O)c1cc(O)cc(OC)c1Oc1cc(C)cc(O)c1C(=O)O	0.5%	nt	nt	?	-105.7*	14.4%
Cc1sc(NC(=O)c2ccco2)nc1-c1ccccc1	-19.1%	?	?	1.9%	45.1	14.1µM*
CCOCCCNC(=O)C1CCN(c2cc(C)nc3c(-c4ccc(OC)c(OC)c4)c(C)nn23)CC1	73.8%	-12.0%	-24.3%	2.8%	-6.0	11.2µM*
Nc1nc2c(nc(Br)n2C2OC3COP(=O)(O)O[C@@H]3C2O)c(=O)[nH]1 (some centres undefined)	nt	-7.3%	?	nt	nt	nt
Cc1ccccc1-n1sc2cc(F)ccc2c1=O	?	-16.8%	?	?	-97.8*	?
CCOc1ccc(C(=O)Nc2ccc3c(c2)OCCO3)cc1OC	0.0%	-30.4%	?	-8.2%	73.9	?
O=C(NCc1ccco1)c1csc2c1CCCC2	15.9%	8.1%	-0.2%[46.1 µM]	-3.7%	-64.8*	7.8%
CCOC(=O)c1cc(S(=O)(=O)N2CCN(c3cc(C)ccc3C)CC2)[nH]n1	-0.5%	-4.8%[46.1 µM]	nt	nt	12.2	nt
Cc1cc(Cl)c(OCCOCCN2CCC(C)CC2)c(Br)c1	-13.0%	?	6.51µM*	-13.8%	?	?
COc1ccc(N/C(C)=C2/C(=O)C(=O)N(CCO)C2c2ccc(Br)cc2)cc1 (centres undefined)	-18.1%	-7.3%	-0.2%	5.1%	-95.5*	-26.3%
O=C(NCc1ccc(C(F)(F)F)cc1)O[C@H]1CC[C@@]23CCCN2C(=O)CCC[C@H]3[C@H]1Cc1ccccc1	nt	nt	nt	nt	-0.3	nt
O=C(CSC1=N/C(=C/c2ccc(Cl)c(Cl)c2)C(=O)N1c1ccccc1F)NC1CC1	?	?	?	2.0%	?	-14.8%
O=C(Nc1ccc(NC(=O)c2cccc([N+](=O)[O-])c2)cc1)c1cccc([N+](=O)[O-])c1	45.9%	nt	nt	-0.7%	40.2	-0.5%
Clc1ccc(-c2cn(-c3ccc(Cl)cc3)c3[n+]2CCCCC3)cc1	?	21.1%	?	2.2%	?	1.4%
SMILES	FMDV inh	Lassa entry inh	Marburg entry inh	Giardia FBPA inh	HCMV antiviral	HCV inhibitor
CN1CCN(Cc2c(O)ccc3occ(C(=O)c4ccccc4)c23)CC1	8.3%	-24.8%	?	-7.0%	13.8	?
CCc1ccc2c(c1)c(=O)c(C(=O)c1ccccc1)cn2CC(=O)Nc1ccc(C)c(Cl)c1	-4.6%	-5.3%[46.1 µM]	1.0%[46.1 µM]	nt	-68.6*	nt
Cc1cc2c(cc1C)N(C(=O)CCl)CCN2C(=O)CCl	8.91µM*	?	?	nt	9.9	3.98µM*
Cc1ccc(NNC(=O)C(O)(c2cccc(C(F)(F)F)c2)c2cccc(C(F)(F)F)c2)cc1	?	?	?	-5.9%	-88.7*	?
CC(=O)OC[C@H]1O[C@H](C#Cc2ccc(C)cc2C)C=C[C@H]1OC(C)=O	nt	-33.0%[14.3 µM]	-2.3%[14.2 µM]	nt	nt	nt
O=C(NCc1nnc2n1CCN(Cc1ccc(C(F)(F)F)cc1)CC2)c1ccccn1	-16.9%	nt	nt	nt	nt	nt
O=C1CC(c2nnc(Cc3ccc(F)cc3Cl)o2)CN1c1ccccc1 (centres undefined)	12.3%	-3.2%[46.1 µM]	3.9%[46.1 µM]	nt	-1.3	nt
C/C=C(\C=C\[C@@H](C)C/C=C/CC/C=C/C=C\C[C@@H](OC)/C(C)=C\C=C(C)C)CC(=O)O	nt	nt	nt	7.5%	nt	nt
Cc1nc(/C(N)=N/OC(=O)c2c(-c3ccccc3Cl)noc2C)cs1	-13.4%	-24.8%	7.94µM*	4.9%	-38.6	-13.3%
O=C(NCCCN1CCCC1)c1ccc2c(Cl)c3c(nc2c1)CCCC3	?	?	5.62µM*	-9.1%	-73.3*	11.2µM*
COc1ccccc1NS(=O)(=O)c1cccc(NC(=O)NC2CCCCC2)c1	-16.0%	?	?	6.2%	-75.8*	?
CC(=O)N1CCN(c2ccccc2NC(=O)COc2ccc(Cl)cc2Cl)CC1	-12.3%	-10.6%	?	-7.3%	2.7	?
O=C(Nc1cccc(S(=O)(=O)N2CCOCC2)c1)c1cn(-c2ccccc2)nc1-c1ccc(F)cc1	9.7%	-10.6%	?	-0.1%	-22.6	?
Cc1ccc(Cl)c(NC(=O)CSc2cccc[n+]2[O-])c1Cl	-0.3%	11.3%[46.1 µM]	5.2%[46.1 µM]	nt	-2.7	8.3%
O=C(CCCN1C(=O)/C(=C/c2cccc(Br)c2)SC1=S)Nc1cccnc1	-1.6%	?	?	0.0%	-99.4*	?
COc1ccc(S(=O)(=O)Nc2cc(OC)c(NC(=O)c3ccco3)cc2OC)cc1	nt	17.5%	-28.0%	-12.1%	41.9	-20.6%
C#CC[N+](C)(C)CCCCCCCCCCCC	22.4µM*	?	?	4.3%	-97.8*	?
O=C(O)c1ccc(-c2ccc(Cl)cc2Cl)o1	16.5%	?	20.4%	?	9.7	3.2%
Cc1cc(=O)[nH]c(SCC(=O)Nc2ccccc2C)n1	23.1%	-10.7%[46.1 µM]	7.3%[46.1 µM]	-0.2%	?	-1.1%
Cc1nnc(NCc2ccc(F)cc2)c2c1nnn2Cc1ccccc1Cl	-13.6%	-0.7%[46.1 µM]	?	nt	21.3	nt
CC1(C(=O)NCc2ccccc2Br)CCN1Cc1ccccc1OC(F)F (centres undefined)	-22.5%	nt	nt	nt	-36.0	nt
